{"source": "PubChem BioAssay AID493170", "about": "(National Center for Advancing Translational Sciences (NCATS), 2011)", "note": "Records with an inconclusive call do not appear. Where a call stands in place of a potency, no number is given. Active and inactive are the calls of the source. Calls follow the shape of the dose curve; as a rule, active = well fitted inhibition curve with a large enough effect; inconclusive = small, poorly fitted or top-dose-only effect, or effect the other way; inactive = flat fitted curve, though single readings scatter. Potency is read from the fitted curve at half-maximal effect."}
{"target": "Ubiquitin carboxyl-terminal hydrolase 2 (Homo sapiens) (UniProt O75604)", "sequence (O75604 whole entry, looked up)": "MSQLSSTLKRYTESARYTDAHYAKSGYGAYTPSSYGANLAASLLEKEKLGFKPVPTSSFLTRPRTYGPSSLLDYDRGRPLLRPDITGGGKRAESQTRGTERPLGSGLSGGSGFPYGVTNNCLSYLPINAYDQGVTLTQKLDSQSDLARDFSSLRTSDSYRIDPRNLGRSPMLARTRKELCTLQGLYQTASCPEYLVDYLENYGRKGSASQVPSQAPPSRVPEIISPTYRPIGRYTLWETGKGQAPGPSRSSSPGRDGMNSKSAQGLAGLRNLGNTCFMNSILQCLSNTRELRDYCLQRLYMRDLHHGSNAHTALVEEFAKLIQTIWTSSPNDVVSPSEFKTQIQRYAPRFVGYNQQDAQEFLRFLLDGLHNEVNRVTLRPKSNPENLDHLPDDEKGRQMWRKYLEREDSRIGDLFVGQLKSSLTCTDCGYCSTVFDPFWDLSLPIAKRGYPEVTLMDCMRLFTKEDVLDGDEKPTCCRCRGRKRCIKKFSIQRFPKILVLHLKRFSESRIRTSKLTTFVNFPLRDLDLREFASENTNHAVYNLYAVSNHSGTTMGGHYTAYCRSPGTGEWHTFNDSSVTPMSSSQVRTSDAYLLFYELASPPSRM", "assay": "Ub-rhodamine 110 based assay for inhibitors Ubiquitin-specific Protease USP2a; also: nearly all actives have a fitted effect of over 50% in size", "conditions": "USP2a Ub-rhodamine110 cleavage, fluorescence; series mostly up to 38.3 µM", "source_text": "NIH Molecular Libraries Probe Centers Network [MLPCN] NIH Chemical Genomics Center [NCGC] MLPCN Grant: XO1-MH079852-01 PI Name: Nicholson, Ben. Progenra Inc, Malvern, PA NCGC Assay Overview: Homeostasis of cellular proteins is maintained through a combination of synthesis and degradation. The pathway that accounts for the majority of protein degradation is the ubiquitin-proteasomal pathway. Ubiquitin (Ub) is highly conserved in all cells and the generation of a multi-Ub chain typically targets proteins for degradation by the proteasome. However, ubiquitination is highly reversible and dynamic. Deubiquitination, the reverse process, is catalyzed through the action of enzymes referred to as isopeptidases or deubiquitinating enzymes (DUBs). This group of enzymes is collectively responsible for maintaining adequate pools of free ubiquitin and regulating the ubiquitination status of cellular proteins. The class of DUBs referred to as the ubiquitin-specific proteases (USP) family functions endoproteolytically to cleave Ub chains from a wide range of protein substrates. USP2a deubiquitinates fatty acid synthase (FASN) which has recently been identified as an emerging oncology target. To identify inhibitors of USP2a a cell-free assay was employed. This assay measures cleavage of a profluorescent substrate (Ub-Rhodamine 110; Boston Biochem Cat#: U-555) by USP2a. The assay gives a fluorescent read-out at excitation/emission wavelengths of 485/531. The USP2a enzyme was provided by Progenra, Inc. licensed for sale by LifeSensors, Inc.\nNCGC Assay Protocol: The assay buffer, prepared fresh at the day of the assay, contains 20mM Tris-HCl pH 8.0, 2mM CaCl2, 2mM beta-Mercaptoethanol, 0.05% CHAPS. 3uL of 10 nM (5 nM final) USP2a, was dispensed into a medium-binding black solid Kalypsys 1,536 well plate using the Kalypsys dispenser. The assay plate was then pinned with 23nL compounds in DMSO with a Kalypsys pintool in columns 5-48 (0.3% final DMSO concentration). The negative control was buffer/DMSO only in column 3. The assay plate is incubated at RT for 30min. Subsequently, 3uL of 300 nM Ub-Rhod110 (150 nM final) was dispensed into the plate using a Kalypsys dispenser. Plates were read after every minute for 7 min on a ViewLux (Perkin Elmer) plate reader using the following wavelengths: Ex 485nm /Em 531nm. Data were normalized to the AC100 inhibition (buffer alone). Concentration-response curves were fitted to the normalized data and the concentration-response curves were then classified based on curve quality (r2), response magnitude and degree of measured activity. The time zero reading was used to flag fluorescence artifacts."}
{"compound": "CC(=Nc1ccc2c(c1)CCC2)c1c(O)n(C)c(=O)n(C)c1=O", "Potency": "inactive"}
{"compound": "CCCC1=C(C(=O)OCC)C2(C(=O)Nc3ccc(C)cc32)C(C#N)=C(N)O1", "note": "(stereo unspecified)", "Potency": "inactive"}
{"compound": "O=C(COc1ccc(S(=O)(=O)N2CCOCC2)cc1)N1CCN(Cc2ccc3c(c2)OCO3)CC1", "Potency": "inactive"}
{"compound": "O=c1[nH]c(=O)n(Cc2ccc(F)cc2)c(O)c1C=NCCCn1ccnc1", "Potency": "inactive"}
{"compound": "Clc1ccc(C(c2ccc(Cl)cc2)n2cc[n+](CC(OCc3ccc(Cl)cc3Cl)c3ccc(Cl)cc3Cl)c2)cc1", "note": "(stereo unspecified)", "Potency": "10 µM (active)"}
{"compound": "COc1ccc(NC(=O)c2c(C)nn(Cc3ccccc3Cl)c2Cl)cc1Cl", "Potency": "inactive"}
{"compound": "COc1ccc(S(=O)(=O)Cc2ccc(C(=O)N3CCC4(CC3)OCCO4)o2)cc1", "Potency": "inactive"}
{"compound": "CC1Oc2cc3c(-c4c(O)cc(O)c5c(O)c6c(cc45)OC(C)C(C)C6=O)c(O)cc(O)c3c(O)c2C(=O)C1C", "note": "(stereo unspecified)", "Potency": "2 µM (active)"}
{"compound": "Cc1nn(Cc2ccc(Cl)cc2Cl)c(Cl)c1C(=O)Nc1ccc(OC(F)F)cc1", "Potency": "inactive"}
{"compound": "CCCCn1c(=O)c(C(=O)Nc2ccccc2S(N)(=O)=O)c(O)c2ccccc21", "Potency": "10 µM (active)"}
{"compound": "CC(C)N1C(=O)/C(=C/C=C/c2ccco2)C(=O)N(Cc2ccco2)C1=O", "Potency": "12.6 µM (active)"}
{"compound": "FC(F)(F)c1ccc2c(c1)N(CCCN1CCN(CCCl)CC1)c1ccccc1S2", "Potency": "inactive"}
{"compound": "O=C1NC(=O)[C@]2(Cc3ccccc3N3CCN(c4ccccc4)CC32)C(=O)N1Cc1ccccc1", "note": "(stereo partly specified)", "Potency": "6.31 µM (active)"}
{"compound": "O=C(O)c1cccc2c1NC(C(=O)O)C1CC(Sc3ccccc3[N+](=O)[O-])C(Cl)C21", "note": "(stereo unspecified)", "Potency": "5.01 µM (active)"}
{"compound": "Nc1ccc(S(=O)(=O)N2CCCCC2c2cccnc2)cc1", "note": "(stereo unspecified)", "Potency": "inactive"}
{"compound": "OC(c1ccncc1)(c1ccc(F)cc1)c1ccc(F)cc1", "Potency": "inactive"}
